This is an account of results in PubChem BioAssay.

For one test, the target named is Albumin (Bos taurus) (UniProt P02769). Nature of the test: compounds binding labelled BSA control protein – biochemical, small-molecule microarray, Alexa647 label, 635/667 nm fluorescence, artefact control for SMM control protein annotation, profiling panel (AID 1118).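 Further: score merges 667 nm emission intensity and signal-to-noise per printed compound spot.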 To be noted: BSA-A647 binding, fluorescence 635 nm, higher = more signal.
Sequence of Albumin (Bos taurus) (P02769 whole entry, looked up): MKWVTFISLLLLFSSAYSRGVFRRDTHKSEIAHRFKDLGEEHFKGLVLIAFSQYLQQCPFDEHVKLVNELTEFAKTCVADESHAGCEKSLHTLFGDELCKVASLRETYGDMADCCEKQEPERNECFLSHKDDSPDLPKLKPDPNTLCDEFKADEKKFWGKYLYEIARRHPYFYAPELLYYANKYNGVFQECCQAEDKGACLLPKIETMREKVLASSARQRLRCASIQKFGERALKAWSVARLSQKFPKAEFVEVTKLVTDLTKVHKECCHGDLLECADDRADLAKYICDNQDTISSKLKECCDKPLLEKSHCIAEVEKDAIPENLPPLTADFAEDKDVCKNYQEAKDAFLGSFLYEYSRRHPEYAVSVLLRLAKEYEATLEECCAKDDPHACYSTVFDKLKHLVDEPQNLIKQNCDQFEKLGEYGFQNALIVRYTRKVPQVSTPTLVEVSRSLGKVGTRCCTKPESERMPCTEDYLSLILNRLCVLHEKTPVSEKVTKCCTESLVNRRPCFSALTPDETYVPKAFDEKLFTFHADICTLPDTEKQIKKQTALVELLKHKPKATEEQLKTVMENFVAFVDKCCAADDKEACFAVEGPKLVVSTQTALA
Test [1] can be described thus: probe aXIP binding to arrayed compounds – biochemical, NeuroSMM set, 635/667 nm fluorescence, primary screen (AID 1119).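 Further: probe is the protein aXip251-270 applied at 1 µg/mL to compound-printed slides; binding of probe to printed compounds measured as 667 nm fluorescence plus signal to noise.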 The note with it: small-molecule microarray, higher = more signal, called active from +8 up or from −8 down.
The nature of test [2]: probe aNOTCH3 binding on compound microarray – biochemical, small-molecule microarray, 635/667 nm fluorescence, primary screen (AID 1120).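 Further: probe is a biotin-tagged antibody raised against NOTCH3 rather than NOTCH3 protein; score merges spot fluorescence near 667 nm with spot signal to noise.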 To be noted: higher = more signal.
The nature of test [3]: probe aNOTCH2 binding on compound microarray – biochemical, small-molecule microarray, 635/667 nm fluorescence, primary screen (AID 1121).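 Further: score merges feature fluorescence read at 667 nm with its signal to noise.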 To be noted: higher = more signal.
The target of test [4] is Carbonic anhydrase 2 (Homo sapiens) (UniProt P00918). Nature of the test: compounds binding carbonic anhydrase 2 – biochemical, small-molecule microarray, Alexa647-labelled CAII, profiling panel (AID 1122). To be noted: CAII-A647 binding fluorescence, higher = more signal.
The nature of test [5]: COS7 lysate on small-molecule microarray, probe aHis, 635 nm (AID 1123).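 Further: z-score combines 667nm fluorescence intensity with signal-to-noise per printed compound spot.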 The note with it: COS7 cell lysate, fluorescence, higher = more signal.
Test [6] in a line: probe aLAP1 signal on lysate-treated microarray – cell lysate, small-molecule microarray, COS7 lysate, primary screen (AID 1124).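 Further: lysate comes from COS7 cells expressing LAP1 and is applied at 0.3 µg/mL; score merges spot fluorescence near 667 nm with signal-to-noise over triplicate slides.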 The note with it: probe aLAP1, fluorescence, higher = more signal.
A further test concerns Sam68 (KHDRBS1). In words: compounds binding KHDRBS1 protein – biochemical, small-molecule microarray, 635 nm fluorescence, primary screen (AID 1125).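 Further: score merges 667 nm channel intensity with signal to noise over triplicate slides.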 To be noted: higher = more signal.
The subject of test [7] is Chordin-like protein 2 (CHRDL2). In words: compounds binding chordin-like 2 – biochemical, small-molecule microarray, 635 nm fluorescence, primary screen (AID 1126).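 Further: printed compound slides probed with Chrdl2 protein at 4 µg/mL for 1 h at 4 C; score merges 667 nm emission intensity with signal to noise over three replicate slides.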 The note with it: fluorescence 635 nm, higher = more signal.
The target in test [8] is Concanavalin-A (Canavalia ensiformis) (UniProt P02866). In words: compounds binding concanavalin A lectin – biochemical, small-molecule microarray, Alexa647 label, 635 nm, artefact control for SMM control protein annotation, primary screen (AID 1127).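 Further: z combines 667 nm emission intensity with signal-to-noise across three replicate slides.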 The note with it: ConA-A647 binding fluorescence, higher = more signal.
Sequence of Concanavalin-A (Canavalia ensiformis) (P02866 whole entry, looked up): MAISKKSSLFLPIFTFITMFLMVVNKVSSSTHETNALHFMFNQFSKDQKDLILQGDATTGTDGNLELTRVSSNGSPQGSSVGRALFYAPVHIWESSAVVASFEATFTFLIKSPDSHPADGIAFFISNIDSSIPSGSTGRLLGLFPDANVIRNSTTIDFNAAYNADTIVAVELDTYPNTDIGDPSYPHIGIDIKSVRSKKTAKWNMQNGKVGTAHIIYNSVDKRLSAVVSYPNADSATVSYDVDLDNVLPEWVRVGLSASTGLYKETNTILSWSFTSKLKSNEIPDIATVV
A short description of test [9]: compounds binding Alexa647 anti-His antibody – biochemical, small-molecule microarray, 635 nm fluorescence, artefact control for SMM control protein annotation, primary screen (AID 1128).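 Further: score merges feature fluorescence with signal-to-noise for each printed compound spot.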 The note with it: higher = more signal.
For test [10], the system named is Human papillomavirus type 1a E7 protein (residues 1-88). In words: HPV1a E7 small-molecule binders, primary screen, biochemical, small-molecule microarray, residues 1-88, 635 nm (AID 1129). The note with it: small-molecule microarray binding, fluorescence 635 nm; higher = more signal.
Test [11] has as its target Focal adhesion kinase 1 (Homo sapiens) (UniProt Q05397). Nature of the test: PTK2 protein binding on printed compound slides – biochemical, small-molecule microarray, 635/667 nm fluorescence, BSA, DTT, primary screen (AID 1130).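 Further: composite of spot emission at 667 nm and signal to noise over triplicate slides.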 To be noted: 635 nm fluorescence, higher = more signal.
Test [12] relates to Fibrinogen (Alexa647-labelled). Nature of the test: Alexa647-fibrinogen binding to printed small molecules – biochemical, small-molecule microarray, 635/667 nm fluorescence, artefact control for SMM control-protein annotation, profiling panel (AID 1131).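 Further: z-score merges 667 nm fluorescence with per-spot signal-to-noise over triplicate slides.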 The note with it: fibrinogen-A647 binding fluorescence, higher = more signal.
The target in test [13] is Follistatin (Homo sapiens) (UniProt P19883). In words: FST protein binding to printed compounds – biochemical, small-molecule microarray, 635/667 nm fluorescence, primary screen (AID 1132). To be noted: 635 nm fluorescence, higher = more signal.
Sequence of Follistatin (Homo sapiens) (P19883 whole entry, looked up): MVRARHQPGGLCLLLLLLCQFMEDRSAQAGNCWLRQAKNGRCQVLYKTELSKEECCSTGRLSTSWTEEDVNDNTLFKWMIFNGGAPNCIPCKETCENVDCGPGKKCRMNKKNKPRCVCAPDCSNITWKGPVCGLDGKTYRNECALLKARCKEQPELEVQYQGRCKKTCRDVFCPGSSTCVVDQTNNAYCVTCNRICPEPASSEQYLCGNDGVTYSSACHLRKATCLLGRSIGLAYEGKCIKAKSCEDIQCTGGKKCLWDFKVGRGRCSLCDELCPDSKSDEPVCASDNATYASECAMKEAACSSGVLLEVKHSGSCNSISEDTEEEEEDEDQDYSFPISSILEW
Test [14] has as its target Fibroblast growth factor 2 (Homo sapiens) (UniProt P09038). Nature of the test: basic fibroblast growth factor binding to printed compounds – biochemical, small-molecule microarray, 635/667 nm fluorescence, primary screen (AID 1133). To be noted: FGF2, fluorescence 635/667, higher = more signal.
Test [15] can be described thus: JC-1 mitochondrial potential readout, lung cancer cells – cell-based, A549, JC-1 fluorescence, basal, 24 h, 100 nL, profiling panel (AID 1138).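 Further: A549 lung adenocarcinoma cells under basal conditions with no added stimulus; test concentration not given here.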 To be noted: higher = more signal.
The subject of a further test is Lefty1. Nature of the test: Lefty1 protein binding to printed compounds – biochemical, small-molecule microarray, 635/667 nm fluorescence, primary screen (AID 1139). To be noted: fluorescence 635/667, higher = more signal.
Test [16] has as its system wheat germ agglutinin (Triticum aestivum), Alexa647-labelled. In words: Alexa647-WGA lectin binding to printed small molecules – biochemical, small-molecule microarray, 635/667 nm fluorescence, artefact control for SMM control-protein annotation, profiling panel (AID 1140).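 Further: score merges 667 nm feature emission with signal to noise over triplicate slides.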 To be noted: WGA-A647 binding, 635 nm fluorescence, higher = more signal.
For test [17], the target named is Luciferin 4-monooxygenase (Photinus pyralis) (UniProt P08659). Nature of the test: inhibition of purified Photinus pyralis luciferase – biochemical, luminescence, purified enzyme, 2006 set, primary screen (AID 1141).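 Further: cell-free assay with purified firefly luciferase at 100 ng per well in PBS; test concentration not given here.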 The note with it: purified firefly luciferase, SteadyGlo luminescence, 30 min; higher = more signal, called active from +8 up or from −8 down.
Sequence of Luciferin 4-monooxygenase (Photinus pyralis) (P08659 whole entry, looked up): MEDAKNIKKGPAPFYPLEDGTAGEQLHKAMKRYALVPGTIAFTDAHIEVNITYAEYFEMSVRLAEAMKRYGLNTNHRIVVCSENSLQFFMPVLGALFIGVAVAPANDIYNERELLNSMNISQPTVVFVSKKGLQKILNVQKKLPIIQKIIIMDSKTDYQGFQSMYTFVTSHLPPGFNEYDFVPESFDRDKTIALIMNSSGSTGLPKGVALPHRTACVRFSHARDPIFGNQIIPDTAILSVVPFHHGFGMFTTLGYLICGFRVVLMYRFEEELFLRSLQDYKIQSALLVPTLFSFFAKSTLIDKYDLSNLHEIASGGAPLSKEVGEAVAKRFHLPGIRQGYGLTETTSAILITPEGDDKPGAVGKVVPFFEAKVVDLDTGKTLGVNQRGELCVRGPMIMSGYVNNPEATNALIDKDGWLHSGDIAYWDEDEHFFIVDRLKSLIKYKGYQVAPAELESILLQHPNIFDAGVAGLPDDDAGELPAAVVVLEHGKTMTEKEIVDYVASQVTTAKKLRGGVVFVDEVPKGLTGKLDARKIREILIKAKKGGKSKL

Molecules are shown by their SMILES. Active and inactive are the calls of the source.

Sequence of Fibroblast growth factor 2 (Homo sapiens) (P09038 whole entry, looked up): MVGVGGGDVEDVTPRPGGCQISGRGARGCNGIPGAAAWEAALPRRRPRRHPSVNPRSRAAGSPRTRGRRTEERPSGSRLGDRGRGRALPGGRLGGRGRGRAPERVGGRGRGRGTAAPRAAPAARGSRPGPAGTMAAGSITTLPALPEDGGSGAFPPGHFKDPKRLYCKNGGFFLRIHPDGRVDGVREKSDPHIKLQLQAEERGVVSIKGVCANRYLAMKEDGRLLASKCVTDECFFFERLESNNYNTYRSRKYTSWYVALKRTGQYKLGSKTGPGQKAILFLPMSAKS
Sequence of Focal adhesion kinase 1 (Homo sapiens) (Q05397 whole entry, looked up): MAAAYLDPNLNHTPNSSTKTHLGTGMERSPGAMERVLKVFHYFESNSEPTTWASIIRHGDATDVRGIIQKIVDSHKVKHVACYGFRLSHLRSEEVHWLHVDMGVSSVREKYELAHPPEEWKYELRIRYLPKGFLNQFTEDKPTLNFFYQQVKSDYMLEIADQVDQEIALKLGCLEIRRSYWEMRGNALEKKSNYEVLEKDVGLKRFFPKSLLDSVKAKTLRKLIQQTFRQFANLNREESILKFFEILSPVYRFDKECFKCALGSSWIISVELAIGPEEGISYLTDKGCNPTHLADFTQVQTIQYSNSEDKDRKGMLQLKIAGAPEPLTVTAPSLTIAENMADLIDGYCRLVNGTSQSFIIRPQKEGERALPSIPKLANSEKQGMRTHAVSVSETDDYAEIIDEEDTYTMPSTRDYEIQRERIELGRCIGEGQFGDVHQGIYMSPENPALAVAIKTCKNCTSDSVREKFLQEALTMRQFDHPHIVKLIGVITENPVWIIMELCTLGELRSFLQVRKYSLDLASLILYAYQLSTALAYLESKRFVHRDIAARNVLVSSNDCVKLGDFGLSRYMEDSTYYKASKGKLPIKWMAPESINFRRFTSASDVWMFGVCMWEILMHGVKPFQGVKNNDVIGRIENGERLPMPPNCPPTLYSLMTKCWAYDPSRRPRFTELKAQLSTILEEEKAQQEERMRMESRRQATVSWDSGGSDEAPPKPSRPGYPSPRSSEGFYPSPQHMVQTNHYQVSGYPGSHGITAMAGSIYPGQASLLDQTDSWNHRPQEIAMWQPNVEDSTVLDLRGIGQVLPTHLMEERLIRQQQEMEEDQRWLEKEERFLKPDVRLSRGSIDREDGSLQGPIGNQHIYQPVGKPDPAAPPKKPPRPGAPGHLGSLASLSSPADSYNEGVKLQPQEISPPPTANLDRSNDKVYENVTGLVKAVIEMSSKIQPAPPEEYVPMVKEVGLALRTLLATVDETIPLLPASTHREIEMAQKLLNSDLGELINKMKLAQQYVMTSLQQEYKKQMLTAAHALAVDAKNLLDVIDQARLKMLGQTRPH

In the case of `CC(CO)N1C(=O)[C@@H]2C3C(=O)OCCC/C=C\[C@H]3OC23C=CCN(Cc2ccccc2)C(=O)[C@@H]13` (stereo not given in full), the composite z-score with Albumin (Bos taurus) is -0.656; in test [2], -0.189; in [3], -0.177; in test [4], 0.866; in [5], -0.255; in test [6] it was -0.285. In addition, the composite z-score was -0.164 in the test with Sam68 (KHDRBS1); -1.64 in test [7]; -2.2 in [8]; -1.18 in [9]; -1.47 in test [10]; -0.55 in [11]. Moreover, the composite z-score in test [12] is -1.52; in test [13], -0.742; in test [14], -0.426; in the test with Lefty1, -0.532; in [16], -1.54. In addition, the composite Z-score in test [1] was -0.427 (inactive). Also, the z-score is 0.935 in test [15] and -1.56 (inactive) in test [17].

As for `C=CCNC(=O)[C@H]1[C@@H]2C(=O)O[C@@H](c3ccccc3)[C@@H](c3ccccc3)N2[C@@H](c2ccccc2OCCO)[C@]12C(=O)N(C(=O)OCCOC)c1ccc(C#CCCO)cc12`, the composite z-score worked out at 0.0097 in the test with Albumin (Bos taurus); 0.142 in [2]; 0.399 in [3]; 0.417 in test [4]; 1.79 in test [5]; 0.665 in test [6]. Also, the composite z-score in the test with Sam68 (KHDRBS1) amounted to 1.32; in [7], 1.18; in [8], 1.11; in test [9], 1.34; in [10], 1.09; in test [11] it was 1.02. For the same molecule, the composite z-score in [12] came to 0.614; in [13], 1.42; in test [14], 1.72; with Lefty1 it was 0.817; in test [16], 0.958. Besides, the composite Z-score in [1] is 0.433 (inactive). The z-score is 1.7 in test [15] and -1.66 (inactive) in test [17].

Take `CC(C)(C)OC(=O)CC[C@@]12N=C(c3ccc(OCCCO)cc3)O[C@@H]1c1ccccc1CN(Cc1ccccc1)C2=O`: the composite z-score with Albumin (Bos taurus) was -0.478; in test [2], 0.0026; in [3], -0.11; in [4], 0.418; in test [5], 1.73; in test [6] it was -0.0961. In addition, the composite z-score in the test with Sam68 (KHDRBS1) was 1.31; in [7], -0.0229; in [8] it was 1.1; in test [9] it was 2.46; in [10], 1.18; in test [11] it was 1.36. For the same molecule, the composite z-score in test [12] was 0.357; in [13], 1.32; in [14], 1.43; in the test on Lefty1, 0.377; in [16], 0.438. The composite Z-score in test [1] is 0.976 (inactive). The figures for the z-score in [15] and in test [17] were 1.09 and -1.59 (inactive), respectively.

`COCCOC(=O)N1C(=O)[C@@]2(c3cc(C#CC4(O)CCCCCC4)ccc31)[C@H](c1ccc(O)cc1)N1[C@H](c3ccccc3)[C@H](c3ccccc3)OC(=O)[C@H]1[C@@H]2C(N)=O`: the composite z-score in the test with Albumin (Bos taurus) is 0.93; in test [2] it was 0.0196; in test [3], -0.044; in [4], 0.704; in test [5] it was 1.81; in [6], 1.34. The composite z-score was 1.33 with Sam68 (KHDRBS1); -0.485 in test [7]; 0.641 in test [8]; 1.53 in [9]; 0.745 in test [10]; 1.36 in test [11]. Moreover, the composite z-score in test [12] is -0.173; in test [13], 0.419; in test [14], 0.308; in the test on Lefty1, 0.462; in [16] it was 0.706. Besides, the composite Z-score in test [1] was -0.108 (inactive). The z-score in [15] was 0.446; in [17], -1.37 (inactive).
